Unmarked numbers belong to inactive results. Calls come from the whole dose curve; as a rule, active = well fitted activation curve with a large enough effect in the repeat runs; inconclusive = weak or mixed curves; inactive = flat fitted curve, though single readings scatter.
test: A CellTox Green Cytotoxicity Assay to monitor cytotoxicity in HepG2 cells - 0 hour (AID 1224882); settings: CellTox Green fluorescence; series mostly up to 76.8 µM; cytotoxicity: at the top concentration; note: nearly all actives have a fitted effect of over 35% in size
How it was run: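 Real-time cytotoxicity: fluorescence of a cell-impermeant cyanine dye binding DNA of dead HepG2 cells, measured repeatedly (0–40 h) during compound exposure at 37 C. Cells seeded 600/well with reagent, dosed after 5 h.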
% is set by controls: 0 for no effect and ±100 for the full control effect.

| SMILES | cytotoxicity |
| --- | --- |
| C[C@H](CN1CCCC1)C(=O)c1ccc(C(F)(F)F)cc1 | 6.16% [at 35.3 µM] |
| C=CC(C)CCC=C(C)C (stereo not given) | -0.578% |
| O=C(c1ccc(Cl)cc1)c1ccc(Cl)cc1 | 2.86% |
| CCC(=O)O[C@]1(C(=O)COC)[C@@H](C)C[C@H]2[C@@H]3CCC4=CC(=O)C=C[C@]4(C)C3(F)[C@@H](O)C[C@@]21C (stereo not given in full) | -2.47% [at 35.3 µM] |
| COC(=O)C(C)(C)C | -3.42% |
| C=C[Si](OCC)(OCC)OCC | -9.07% |
| Oc1ccc(Oc2ccccc2)cc1 | 5.56% |
| C=CC(O)CCCCC (stereo not given) | -3.49% |
| O=C1c2ccccc2C(=O)C1c1ccc2ccccc2n1 | -12.5% [at 35.3 µM] |
| O=C(OCCOCCOCCOC(=O)c1ccccc1)c1ccccc1 | -1% |
| c1ccc(CN(Cc2ccccc2)Cc2ccccc2)cc1 | 5.55% |
| CCCCCCCCCCCCSCCOCCO | -1.88% [at 35.3 µM] |
| CC(C)=CCC/C(C)=C/C=N/O | -2.68% |
| Cc1c(N=C=O)cccc1N=C=O | 0.348% |
| CCC(CC)C(=O)O | 1.52% |
| O=C(O)c1ccccc1-n1cc(C(=O)O)c(=O)c2cc(Nc3c(F)cc(F)cc3Cl)c(Cl)cc21 | 4.54% |
| CCCN(C1CCN(C(=O)C2CCNCC2)CC1)[C@@H]1CCc2ccc(OC)cc2C1 | -9.24% |
| Clc1cc(Cl)c2c(c1)N=C1CCCCCN1C2 | -7.45% [at 35.3 µM] |
| C=C[Si]1(C)O[Si](C)(C=C)O[Si](C)(C=C)O[Si](C)(C=C)O1 (stereo not given) | 4.59% |
| CCOC(C)OCC | -2.53% |

From PubChem BioAssay (Tox21)
